From PubChem BioAssay (Tox21) come the findings set out here.

Structures are written as SMILES. Where “and” joins values, the source holds several entries; their conditions need not be identical. Equal values may be shown once. Results filed as inconclusive are left out. Calls of active or inactive are those of the source. Unless noted, the call rests on the fitted dose curve.

Assay [1] is described as follows: qHTS assay to identify small molecule agonists of the sonic hedgehog signaling (Shh) pathway (AID 1259368).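 Further: NIH/3T3-derived 3T3Gli1-Luc cells carrying a stable Gli1-driven firefly luciferase reporter; series mostly up to about 92 µM; nearly all actives have a fitted effect of over 15% in size.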 A digest of the protocol: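 Cells of a mouse NIH/3T3 clone stably expressing luciferase under the Gli1 transcriptional response element are exposed to test chemicals for 24 hr at 37 C. Pathway activation is detected as a rise in luminescence.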
Assay [2] can be described thus: qHTS assay to identify small molecule antagonists of the sonic hedgehog signaling (Shh) pathway (AID 1259369). Further: nearly all actives have a fitted effect of over 45% in size. Further: potency means the concentration at half of the fitted maximal effect. A digest of the protocol: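 Cells are plated and held 4hr at 37 C, compounds (DMSO) are pinned in, conditioned medium is added to stimulate the pathway, and after 24hr luciferase reagent is added for 30min before luminescence is read.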
In assay [3] the target is Estrogen receptor beta (Homo sapiens) (UniProt Q92731). The assay is described as follows: qHTS assay to identify small molecule agonists of the estrogen receptor beta (ER-beta) signaling pathway (AID 1259377; active means well fitted activation curve with a large enough effect in the signal ratio in the repeat runs, not every such curve was filed as active; the % refers to the signal ratio). A digest of the protocol:
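Reporter cells (HEK293T, ER-beta-UAS-bla) receive compounds or DMSO after a 6 hr pre-incubation. They then incubate 16 hr at 37C/5% CO2, and fluorescence from LiveBLAzer B/G substrate is measured after 2 hours at room temperature.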

Assay [4] shares this target. The assay is described as follows: qHTS assay to identify small molecule antagonists of the estrogen receptor beta (ER-beta) signaling pathway (AID 1259378; active means well fitted inhibition curve with a large enough effect in the signal ratio in the repeat runs, not every such curve was filed as active; the % refers to the signal ratio). A digest of the protocol: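 ER-beta-UAS-bla HEK293T cells in 2% charcoal-stripped FBS medium treated with compound plus 1nM final 17-beta-estradiol for 16 hr at 37C. Beta-lactamase reporter read by FRET substrate fluorescence after 2 hours at room temperature.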

Assay [5] can be described thus: qHTS assay to identify small molecule agonists of the androgen receptor (AR) signaling pathway in the presence of an antagonist - cell viability counter screen (AID 1259379; active means well fitted curve in the direction sought with a large enough effect in the repeat runs; an effect the other way counts as inactive or inconclusive;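 further: MDA-kb2 human breast cancer cells carrying an MMTV luciferase reporter; series mostly up to about 92 µM; nearly all actives have a fitted effect of over 25% in size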). A digest of the protocol:
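Cytotoxicity is assessed by CellTiter-Fluor in MDA-kb2 cells carrying an MMTV-driven luciferase reporter. Cells receive 3.0uM nilutamide plus compounds at 15 concentrations and incubate 16 hr at 37C without CO2 before fluorescence reading.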

Assay [6] is described as follows: qHTS assay to identify small molecule agonists of the estrogen receptor beta (ER-beta) signaling pathway - cell viability counter screen (AID 1259380; active means well fitted curve in the direction sought with a large enough effect in the repeat runs; an effect the other way counts as inactive or inconclusive; further: nearly all actives have a fitted effect of over 30% in size). A digest of the protocol:
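Cytotoxicity is measured in parallel with the reporter screen: after 16 hr compound exposure at 37C and a 2 hr LiveBLAzer step, CellTiter-Glo is added to the same ER-beta-UAS-bla HEK293T wells and luminescence read after 30 min.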

Assay [7] can be described thus: qHTS assay to identify small molecule antagonists of the estrogen receptor beta (ER-beta) signaling pathway - cell viability counter screen (AID 1259382; active means well fitted curve in the direction sought with a large enough effect in the repeat runs; an effect the other way counts as inactive or inconclusive; further: series mostly up to about 92 µM; nearly all actives have a fitted effect of over 55% in size). A digest of the protocol:
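Cytotoxicity counter screen multiplexed with the beta-lactamase antagonist assay: GripTite HEK293T ER-beta-bla cells were treated 16 hr with test chemicals in the presence of 1nM 17-beta-estradiol, and viability was measured by CellTiter-Glo.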

For assay [8], the target named is Estrogen receptor (Homo sapiens) (UniProt P03372). In words: qHTS assay to identify small molecule agonists of the estrogen receptor alpha (ER-alpha) signaling pathway in the presence of an antagonist (AID 1259383). Further: top concentration of the series differs between compounds; nearly all actives have a fitted effect of over 15% in size. A digest of the protocol:
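Agonist-mode confirmation in the presence of the ER antagonist ICI-182,780 at 10.0nM final. Breast-derived VM7Luc4E2 reporter cells were exposed to compounds for 22hr, and ERE-driven luciferase was quantified by luminescence.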

Assay [9] in a line: qHTS assay to identify small molecule agonists or antagonists of the thyroid stimulating hormone receptor (TSHR) signaling pathway - wild type cell line counter screen (AID 1259384). A digest of the protocol: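 Wild-type Hek293 cells, 800/well, 18 h at 37C, then compound with Ro20-1724 for 30 min RT. cAMP by HTRF (cAMP-d2/anti-cAMP cryptate), 1 h RT, fluorescence read. 15 concentrations, triplicates.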

Assay [10] concerns the target Thyrotropin receptor (Homo sapiens) (UniProt P16473). The assay is described as follows: qHTS assay to identify small molecule antagonists of the thyroid stimulating hormone receptor (TSHR) signaling pathway (AID 1259385). Further: nearly all actives have a fitted effect of over 20% in size. Further: potency means the concentration at half of the fitted maximal effect. A digest of the protocol: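 TSHR-HEK293 cells (800/well) plated 18 h, then compounds with Ro20-1724 and TSH at 1.5 ng/mL final, 30 min at room temperature. cAMP quantified by HTRF (cAMP-d2/anti-cAMP-cryptate, 1 h); 15 concentrations in triplicate.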

Assay [11] in a line: qHTS assay to identify small molecule agonists of the estrogen receptor alpha (ER-alpha) signaling pathway in the presence of an antagonist - cell viability counter screen (AID 1259386; active means well fitted curve in the direction sought with a large enough effect in the repeat runs; an effect the other way counts as inactive or inconclusive;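 further: series mostly up to about 92 µM; cells exposed to compounds for 22 h at 37 °C before the viability read; nearly all actives have a fitted effect of over 30% in size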). A digest of the protocol: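 Cytotoxicity was measured in parallel with the ERE-luciferase agonist screen, in the same wells. The cells were VM7Luc4E2, which endogenously express ER-alpha, and treatment was with compounds plus 10.0nM ICI-182,780 for 22hr.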

Assay [12] addresses Progesterone receptor (Homo sapiens) (UniProt P06401). The assay is described as follows: qHTS assay to identify small molecule agonists of the progesterone receptor (PR) signaling pathway (AID 1346784). Further: nearly all actives have a fitted effect of over 30% in size. A digest of the protocol: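 Reporter assay, GripTite PR-UAS-bla HEK 293T cells: 16 hr exposure to DMSO-dissolved compounds at 37C, 5% CO2, in steroid-depleted (2% charcoal-stripped FBS) medium; beta-lactamase measured by FRET fluorescence.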

Assay [13] shares this target. In words: qHTS assay to identify small molecule antagonists of the progesterone receptor (PR) signaling pathway (AID 1346795; active means well fitted inhibition curve with a large enough effect in the signal ratio in the repeat runs, not every such curve was filed as active; the % refers to the signal ratio). A digest of the protocol: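 Stimulus R5020 at 1 nM final; cells HEK293T PR-UAS-bla; medium with 2% charcoal-stripped FBS; compound exposure 16 hr at 37C, 5% CO2; detection by FRET beta-lactamase substrate, 2 hr, room temperature.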
The nature of assay [14]: qHTS assay to identify small molecule antagonists of the progesterone receptor (PR) signaling pathway - cell viability counter screen (AID 1346798; active means well fitted curve in the direction sought with a large enough effect in the repeat runs; an effect the other way counts as inactive or inconclusive; further: series mostly up to about 92 µM; nearly all actives have a fitted effect of over 50% in size). A digest of the protocol: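 In the same plates used for the beta-lactamase readout, cell viability of compound- and R5020-treated PR-UAS-bla HEK293T cells (16 hr, 37C) was assessed by CellTiter-Glo luminescence.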
A short description of assay [15]: qHTS assay to identify small molecule agonists of the progesterone receptor (PR) signaling pathway - cell viability counter screen (AID 1346799). Further: nearly all actives have a fitted effect of over 45% in size. A digest of the protocol:
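Multiplexed viability read: CellTiter-Glo luminescence, 30 min RT, following LiveBLAzer FRET measurement on PR-UAS-bla HEK293T cells exposed to compounds 16 hr.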

Assay [16] is described as follows: qHTS assay to identify small molecule antagonists of the TGF-beta/Smad signaling pathway - cell viability counter screen (AID 1346824; active means well fitted curve in the direction sought with a large enough effect in the repeat runs; an effect the other way counts as inactive or inconclusive; further: nearly all actives have a fitted effect of over 50% in size). A digest of the protocol:
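SBE-bla HEK 293T cells, incubated overnight, then compound plus 0.25 ng/mL TGF-beta1 (stock added) for 5 hr at 37 C. Viability was read in the same wells by CellTiter-Glo luminescence after 30 min at room temperature.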

The nature of assay [17]: qHTS assay to identify small molecule agonists of the TGF-beta/Smad signaling pathway - cell viability counter screen (AID 1346829; active means well fitted curve in the direction sought with a large enough effect in the repeat runs; an effect the other way counts as inactive or inconclusive; further: top concentration of the series differs between compounds; nearly all actives have a fitted effect of over 45% in size). A digest of the protocol:
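SBE-bla HEK 293T cells plated overnight, compound exposure 5 hr at 37 C. Viability read in the same wells by CellTiter-Glo luminescence after 30 min at room temperature, following the beta-lactamase read.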

Assay [18] in a line: qHTS assay to identify small molecule agonists of the TGF-beta/Smad signaling pathway (AID 1346859; active means well fitted activation curve with a large enough effect in the signal ratio in the repeat runs, not every such curve was filed as active; the % refers to the signal ratio; further: series mostly up to about 77 µM). A digest of the protocol: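 Screening used HEK 293T SBE-bla cells at 4,000/well. Test agents: 5 hr, 37 C. Detection: FRET substrate, 2 hr RT, then excitation 405 nm with emissions at 460 and 530 nm.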
Assay [19] has as its target Thyrotropin-releasing hormone receptor (Homo sapiens) (UniProt P34981). The assay is described as follows: qHTS assay to identify small molecule antagonists of the thyrotropin-releasing hormone receptor (TRHR) signaling pathway (AID 1346877; active means well fitted inhibition curve with a large enough effect in the repeat runs, not every such curve was filed as active; further: series mostly up to about 51 µM). A digest of the protocol:
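Antagonism is measured as suppression of the calcium response to 1 nM TRH in TRHR-HEK293 cells that have been dye-loaded for 2 h at 37 °C after overnight plating. Each compound is tested at 15 concentrations in triplicate.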

In assay [20] the target is Androgen receptor (Homo sapiens) (UniProt P10275). In words: qHTS assay to identify small molecule agonists of the androgen receptor (AR) signaling pathway in the presence of an antagonist (AID 1259381). Further: nearly all actives have a fitted effect of over 15% in size. A digest of the protocol: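 Agonist-mode confirmation screen: human MDA-kb2 cells stably expressing luciferase under an MMTV promoter bearing AR and GR response elements, co-treated with 3.0uM nilutamide (final). Luminescence measured after 16hr compound incubation.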
Chain of Androgen receptor (Homo sapiens) (P10275 whole entry, looked up): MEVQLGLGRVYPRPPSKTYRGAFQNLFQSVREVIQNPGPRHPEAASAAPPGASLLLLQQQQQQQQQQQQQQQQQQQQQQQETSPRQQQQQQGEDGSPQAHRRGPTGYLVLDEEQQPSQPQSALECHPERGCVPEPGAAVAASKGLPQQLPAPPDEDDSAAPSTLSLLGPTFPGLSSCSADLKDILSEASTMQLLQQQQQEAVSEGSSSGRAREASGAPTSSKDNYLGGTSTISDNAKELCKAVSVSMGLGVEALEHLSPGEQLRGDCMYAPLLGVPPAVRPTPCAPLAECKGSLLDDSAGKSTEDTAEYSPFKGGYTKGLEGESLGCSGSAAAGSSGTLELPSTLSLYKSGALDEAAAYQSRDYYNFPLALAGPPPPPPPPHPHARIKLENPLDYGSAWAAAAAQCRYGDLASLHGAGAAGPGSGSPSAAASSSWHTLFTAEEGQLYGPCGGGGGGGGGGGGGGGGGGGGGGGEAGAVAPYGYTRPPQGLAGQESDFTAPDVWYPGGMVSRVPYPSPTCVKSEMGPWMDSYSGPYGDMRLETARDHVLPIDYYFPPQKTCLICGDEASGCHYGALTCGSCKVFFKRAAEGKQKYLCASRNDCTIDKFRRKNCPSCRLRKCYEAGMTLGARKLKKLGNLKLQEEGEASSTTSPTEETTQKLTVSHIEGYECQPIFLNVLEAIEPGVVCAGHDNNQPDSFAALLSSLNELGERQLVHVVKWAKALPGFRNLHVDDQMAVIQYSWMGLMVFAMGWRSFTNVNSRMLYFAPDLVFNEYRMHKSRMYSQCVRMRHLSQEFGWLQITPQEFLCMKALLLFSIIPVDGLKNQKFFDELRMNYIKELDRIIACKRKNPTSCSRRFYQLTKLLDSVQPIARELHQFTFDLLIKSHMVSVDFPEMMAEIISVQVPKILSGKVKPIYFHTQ

Chain of Progesterone receptor (Homo sapiens) (P06401 whole entry, looked up): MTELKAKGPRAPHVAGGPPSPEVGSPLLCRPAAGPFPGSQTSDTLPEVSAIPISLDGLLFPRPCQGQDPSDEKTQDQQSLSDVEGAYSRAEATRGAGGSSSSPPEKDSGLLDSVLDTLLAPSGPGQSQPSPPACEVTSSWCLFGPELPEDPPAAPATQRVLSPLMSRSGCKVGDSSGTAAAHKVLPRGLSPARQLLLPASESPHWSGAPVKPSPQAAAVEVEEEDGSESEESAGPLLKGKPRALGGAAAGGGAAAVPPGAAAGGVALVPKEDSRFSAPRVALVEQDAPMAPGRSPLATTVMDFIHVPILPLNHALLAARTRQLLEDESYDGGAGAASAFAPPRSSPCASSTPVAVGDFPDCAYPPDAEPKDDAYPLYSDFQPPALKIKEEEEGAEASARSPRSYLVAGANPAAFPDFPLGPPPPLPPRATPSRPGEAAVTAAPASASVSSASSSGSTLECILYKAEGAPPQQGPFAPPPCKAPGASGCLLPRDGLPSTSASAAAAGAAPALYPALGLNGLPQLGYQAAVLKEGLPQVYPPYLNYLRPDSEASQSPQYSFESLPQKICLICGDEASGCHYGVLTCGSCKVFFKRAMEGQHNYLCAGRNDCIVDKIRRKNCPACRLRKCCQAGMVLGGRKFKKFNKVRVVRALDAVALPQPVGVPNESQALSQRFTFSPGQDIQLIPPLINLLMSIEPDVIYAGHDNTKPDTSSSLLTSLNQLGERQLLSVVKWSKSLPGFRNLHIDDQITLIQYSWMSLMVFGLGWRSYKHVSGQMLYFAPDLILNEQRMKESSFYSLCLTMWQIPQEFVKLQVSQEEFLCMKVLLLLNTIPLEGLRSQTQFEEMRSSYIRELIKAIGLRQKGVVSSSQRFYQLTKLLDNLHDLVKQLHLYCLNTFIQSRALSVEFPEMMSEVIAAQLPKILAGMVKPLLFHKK
Chain of Thyrotropin-releasing hormone receptor (Homo sapiens) (P34981 whole entry, looked up): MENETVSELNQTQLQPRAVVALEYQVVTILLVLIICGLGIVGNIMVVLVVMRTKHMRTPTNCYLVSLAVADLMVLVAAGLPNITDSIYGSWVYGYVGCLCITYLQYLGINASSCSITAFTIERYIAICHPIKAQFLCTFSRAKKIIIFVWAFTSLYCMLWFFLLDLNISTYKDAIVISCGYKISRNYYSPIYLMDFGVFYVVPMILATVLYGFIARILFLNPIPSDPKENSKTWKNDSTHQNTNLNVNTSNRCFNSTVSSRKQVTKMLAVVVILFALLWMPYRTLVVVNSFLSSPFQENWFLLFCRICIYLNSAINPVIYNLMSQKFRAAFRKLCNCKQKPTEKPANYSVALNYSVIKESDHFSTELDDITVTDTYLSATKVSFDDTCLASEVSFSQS
Chain of Estrogen receptor beta (Homo sapiens) (Q92731 whole entry, looked up): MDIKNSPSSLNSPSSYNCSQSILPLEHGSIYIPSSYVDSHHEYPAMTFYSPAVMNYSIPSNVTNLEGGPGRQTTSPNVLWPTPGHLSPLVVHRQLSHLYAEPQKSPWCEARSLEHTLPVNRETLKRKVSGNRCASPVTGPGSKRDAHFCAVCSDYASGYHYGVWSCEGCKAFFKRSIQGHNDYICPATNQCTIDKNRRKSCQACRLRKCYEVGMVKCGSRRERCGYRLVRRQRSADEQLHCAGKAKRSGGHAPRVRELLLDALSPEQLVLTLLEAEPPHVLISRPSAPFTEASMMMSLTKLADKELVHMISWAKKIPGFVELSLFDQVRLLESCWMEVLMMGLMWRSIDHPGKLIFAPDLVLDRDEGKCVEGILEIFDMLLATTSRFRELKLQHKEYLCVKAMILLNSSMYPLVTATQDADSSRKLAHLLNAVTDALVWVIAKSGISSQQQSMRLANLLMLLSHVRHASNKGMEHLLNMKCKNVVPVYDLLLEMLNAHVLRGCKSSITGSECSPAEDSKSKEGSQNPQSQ
Chain of Thyrotropin receptor (Homo sapiens) (P16473 whole entry, looked up): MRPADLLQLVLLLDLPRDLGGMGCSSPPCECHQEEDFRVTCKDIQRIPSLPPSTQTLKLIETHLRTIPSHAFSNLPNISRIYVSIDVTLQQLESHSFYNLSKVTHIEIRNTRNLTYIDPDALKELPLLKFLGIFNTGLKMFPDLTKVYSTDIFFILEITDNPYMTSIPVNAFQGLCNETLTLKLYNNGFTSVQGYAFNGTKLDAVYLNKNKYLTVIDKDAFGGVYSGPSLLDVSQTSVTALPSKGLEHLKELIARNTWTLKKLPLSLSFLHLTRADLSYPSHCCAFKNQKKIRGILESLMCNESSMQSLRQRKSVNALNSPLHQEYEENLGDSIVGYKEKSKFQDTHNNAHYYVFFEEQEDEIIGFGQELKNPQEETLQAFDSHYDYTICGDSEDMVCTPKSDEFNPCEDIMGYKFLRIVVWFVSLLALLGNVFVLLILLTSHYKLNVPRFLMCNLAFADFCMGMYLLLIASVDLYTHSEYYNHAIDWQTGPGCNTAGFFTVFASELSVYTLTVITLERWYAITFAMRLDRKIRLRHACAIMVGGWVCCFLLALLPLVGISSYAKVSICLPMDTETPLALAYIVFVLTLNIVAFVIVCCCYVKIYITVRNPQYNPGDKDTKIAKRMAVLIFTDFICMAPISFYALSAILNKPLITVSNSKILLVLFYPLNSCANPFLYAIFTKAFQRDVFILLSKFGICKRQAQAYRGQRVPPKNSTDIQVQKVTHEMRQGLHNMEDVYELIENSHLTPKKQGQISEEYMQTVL
Chain of Estrogen receptor (Homo sapiens) (P03372 whole entry, looked up): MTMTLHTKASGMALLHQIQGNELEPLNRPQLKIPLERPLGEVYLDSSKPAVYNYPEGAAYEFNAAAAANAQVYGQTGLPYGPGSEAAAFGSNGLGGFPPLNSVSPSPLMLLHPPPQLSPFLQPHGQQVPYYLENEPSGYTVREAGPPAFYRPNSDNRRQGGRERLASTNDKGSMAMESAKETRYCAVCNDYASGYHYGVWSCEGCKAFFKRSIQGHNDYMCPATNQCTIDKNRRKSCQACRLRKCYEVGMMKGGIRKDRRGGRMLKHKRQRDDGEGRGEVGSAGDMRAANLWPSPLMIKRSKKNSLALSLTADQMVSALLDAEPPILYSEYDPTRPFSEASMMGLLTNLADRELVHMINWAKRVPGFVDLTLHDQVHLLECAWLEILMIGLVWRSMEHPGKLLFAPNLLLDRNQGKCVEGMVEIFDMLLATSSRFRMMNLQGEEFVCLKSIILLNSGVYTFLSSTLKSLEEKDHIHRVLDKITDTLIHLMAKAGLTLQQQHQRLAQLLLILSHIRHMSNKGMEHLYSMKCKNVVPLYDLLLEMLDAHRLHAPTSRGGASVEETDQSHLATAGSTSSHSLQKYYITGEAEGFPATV

Regarding `CC(C)CCCC(C)N` (stereo not given), the compound was classed as inactive in assay [1], in assay [3], in assay [4], in assay [9], in assay [17] and in assay [18]. Further, the Potency entry in assay [2], in assay [5], in [6], in assay [7], in assay [8] and in assay [10] was “inactive” in each case. The Potency entry in assay [11], in assay [12], in [13], in assay [14], in [15] and in assay [16] was “inactive” throughout.

For `CCN(CC)CCNC(=O)c1cc(S(C)(=O)=O)ccc1OC`, the compound was classed as inactive in assay [1], in assay [3], in assay [4], in [9], in assay [17] and in [18]. Besides, the outcome in [19] was inactive. In addition, the Potency entry in assay [2], in [5], in [6], in assay [7], in [8] and in assay [10] was “inactive” in each case. Also, the Potency entry in assay [11], in assay [12], in assay [13], in [14], in assay [15] and in assay [16] was “inactive” each time.

Consider `CS(=O)(=O)O`, for which the compound was classed as inactive in [1], in [3], in assay [4], in assay [9], in assay [17] and in [19]. Besides, the Potency entry in assay [2], in assay [5], in [6], in assay [20], in [7] and in assay [8] was “inactive” each time. The Potency result in [10], in assay [11], in assay [12], in [13], in [14] and in assay [15] was “inactive” in each case. For the same compound, the Potency result in assay [16] is “inactive”.

Turning to `O=C1CCCCCCCCCCCN1`, the result in [1], in assay [3], in assay [4], in assay [9], in assay [17] and in [18] was inactive. Besides, the Potency result in assay [2], in [5], in assay [6], in assay [7], in [8] and in assay [10] was “inactive” each time. Moreover, the Potency entry in assay [11], in [12], in assay [13], in assay [14], in assay [15] and in assay [16] was “inactive” in each case.

As to `CCCCOCCOCCOCc1cc2c(cc1CCC)OCO2`, the outcome in assay [1], in assay [3], in [4], in [9], in [17] and in assay [18] was inactive. The call in assay [19] was inactive. In addition, the Potency in assay [2] is 1.39 µM (active) and 2.66 µM (active); in assay [10], 23.7 µM (active). For the same compound, the Potency entry in assay [5], in [6], in assay [20], in assay [7], in [11] and in assay [12] was “inactive” in each case. Further, the Potency result in assay [14], in assay [15] and in assay [16] was “inactive” in each case.

As for `CC(=O)OC/C=C(\C)CC/C=C(\C)CCC=C(C)C`, the outcome in assay [1], in assay [3], in [4], in [9], in assay [17] and in assay [18] was inactive. Further, the Potency entry in assay [2], in assay [5], in assay [6], in [7], in [8] and in [10] was “inactive” in each case. Besides, the Potency result in assay [11], in [12], in [13], in [14], in [15] and in [16] was “inactive” throughout.

With `Cc1cnc(NS(=O)(=O)c2ccc(N)cc2)nc1`, the compound was classed as inactive in assay [1], in assay [3], in assay [4], in [9], in assay [17] and in [18]. Moreover, the call in assay [19] was inactive. Also, the Potency entry in assay [2], in assay [5], in [6], in [20], in [7] and in assay [8] was “inactive” in each case. Besides, the Potency result in assay [10], in assay [11], in [12], in assay [13], in assay [14] and in [15] was “inactive” throughout. Further, the Potency result in [16] is “inactive”.
